High-throughput results deposited in PubChem by several laboratories.
Most compounds without a hit are left out; they make up all but 6.6% or so of the library.
Anthrax LF prot: inhibitors of Bacillus anthracis lethal factor protease. inhibition, % at 10 µM. multiplex microsphere protease cleavage assay, LF. 360,000 tested, 0.12% active. P15917; also: plate controls were buffer without enzyme for full effect and enzyme alone for no effect
Target sequence (P15917 whole entry, looked up): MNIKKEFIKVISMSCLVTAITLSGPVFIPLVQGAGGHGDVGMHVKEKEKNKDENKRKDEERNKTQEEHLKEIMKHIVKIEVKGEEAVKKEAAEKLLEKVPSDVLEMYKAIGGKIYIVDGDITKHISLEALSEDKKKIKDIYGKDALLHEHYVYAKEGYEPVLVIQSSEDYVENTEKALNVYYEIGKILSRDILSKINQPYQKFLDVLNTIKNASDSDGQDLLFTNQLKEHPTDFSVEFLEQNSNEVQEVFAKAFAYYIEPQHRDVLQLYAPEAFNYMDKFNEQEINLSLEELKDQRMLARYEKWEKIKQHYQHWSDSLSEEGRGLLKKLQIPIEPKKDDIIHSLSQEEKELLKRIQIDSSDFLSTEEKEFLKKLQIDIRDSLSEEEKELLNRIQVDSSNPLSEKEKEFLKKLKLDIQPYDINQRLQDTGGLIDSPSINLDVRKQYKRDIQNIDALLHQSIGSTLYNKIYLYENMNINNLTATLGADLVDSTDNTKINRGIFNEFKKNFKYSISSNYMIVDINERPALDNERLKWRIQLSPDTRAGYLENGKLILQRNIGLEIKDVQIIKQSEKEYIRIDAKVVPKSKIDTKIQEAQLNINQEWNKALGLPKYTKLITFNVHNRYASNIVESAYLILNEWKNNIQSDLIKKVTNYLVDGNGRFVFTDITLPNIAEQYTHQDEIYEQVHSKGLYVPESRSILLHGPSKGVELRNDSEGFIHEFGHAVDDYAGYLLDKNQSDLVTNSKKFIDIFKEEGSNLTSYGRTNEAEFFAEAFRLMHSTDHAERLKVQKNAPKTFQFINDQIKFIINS
Bead autofluor: counter-screen for toxin protease inhibitors: compound fluorescence; compound autofluorescence counterscreen, microsphere flow cytometry; stronger effect = higher value; 360,000 tested, 3.1% active; fluorescence intensity (concentration not given with the values); in the data active = fluorescence intensity above about 16000; inconclusive = no clear call, values can overlap the other calls
BoNT-F LC inh: inhibitors of Botulinum neurotoxin F light chain protease. Multiplex microsphere protease cleavage assay, flow cytometry. inhibition, % at 10 µM. 360,000 tested, 0.22% active. AID 588497; in the data active = inhibition above about 35%, passing the limit was not always enough; inconclusive = no clear call, values can overlap the other calls; also: plate controls were buffer without enzyme for full effect and enzyme alone for no effect
FBA Mtb inh: inhibitors of M. tuberculosis fructose-bisphosphate aldolase. AID 588726. P9WQA3. 360,000 tested, 2.3% active. purified M. tuberculosis FBA, fluorescence read-out. inhibition, % at 1 µM; in the data active = inhibition above about 27%;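 also: 0% = vehicle and 100% = reference inhibitor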
GDH-TPI counter: counter-screen for M. tuberculosis FBA inhibitors: GDH-TPI coupled enzymes. GDH-TPI coupled enzyme counterscreen, NADH absorbance. 360,000 tested, 1.2% active. AID 588335. inhibition, % at 4.8 µM; in the data active = inhibition above about 30%;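 also: 0% = DMSO wells and 100% = wells lacking the enzyme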
BoNT A protease: inhibitors of Botulinum neurotoxin A light chain protease | multiplex microsphere protease substrate cleavage, flow cytometry | inhibition, % at 10 µM | AID 588499 | 360,000 tested, 0.17% active; also: plate controls were buffer without enzyme for full effect and enzyme alone for no effect
Numbers without * were called inactive. Rule as the data show it, unless noted: active = inhibition above about 30%; inconclusive = no clear call, values can overlap the other calls; inactive = below that.

Results for CCSc1cc(C)nc2c(-c3ccc(Cl)cc3)c(C)nn12 ?
Anthrax LF prot: 1; Bead autofluor: 20908*; BoNT-F LC inh: -4; FBA Mtb inh: 1; GDH-TPI counter: -1; BoNT A protease: -3

How did COc1cc(C(=O)NCCCN2CCCC2=O)cc(OC)c1OC do in these assays?
Anthrax LF prot: -4; Bead autofluor: 11282; BoNT-F LC inh: 2; FBA Mtb inh: 2; GDH-TPI counter: 7; BoNT A protease: -1

How did CC[C@@]1(C(=O)OC)N[C@H](CN(C)C(=O)Nc2ccc(OC)cc2)[C@@H]2C(=O)N(Cc3ccccc3)C(=O)[C@@H]21 do in these assays?
Anthrax LF prot: 5; Bead autofluor: 3013; BoNT-F LC inh: -4; FBA Mtb inh: 2; GDH-TPI counter: 9; BoNT A protease: -1

How did CC(CCc1ccccc1)NC(=O)Cc1ccc(Br)cc1 (stereo unspecified) do in these assays?
Anthrax LF prot: -13; Bead autofluor: 2915; BoNT-F LC inh: 9; FBA Mtb inh: -1; GDH-TPI counter: 5; BoNT A protease: 1

Results for Cn1c(SCC(N)=O)nnc1-c1cnccn1 ?
Anthrax LF prot: -4; Bead autofluor: 4360; BoNT-F LC inh: -5; FBA Mtb inh: 1; GDH-TPI counter: 0; BoNT A protease: -1

What do the screens show for `Oc1[nH]c2ccc(Br)cc2c1N=NC(=S)NCC1CCCO1` (stereo unspecified)?
Anthrax LF prot: -9; Bead autofluor: 6068; BoNT-F LC inh: -9; FBA Mtb inh: -8; GDH-TPI counter: 36*; BoNT A protease: -3

How did N#C/C(=C\c1ccc[nH]1)C(=O)N1CCCCC1 do in these assays?
FBA Mtb inh: 0; GDH-TPI counter: 31*

What do the screens show for `Nc1c(C(=O)NCc2ccccc2)nnn1Cc1ccccc1`?
Anthrax LF prot: -13; Bead autofluor: 4719; BoNT-F LC inh: -11; FBA Mtb inh: 4; GDH-TPI counter: 7; BoNT A protease: -2

What do the screens show for `O=C(NCCCl)C1Cc2c(ccc3ccccc23)O1` (stereo unspecified)?
Anthrax LF prot: -10; Bead autofluor: 4175; BoNT-F LC inh: -19; FBA Mtb inh: 4; GDH-TPI counter: -6; BoNT A protease: -3

How did Cn1c(=NC(=O)c2ccco2)sc2ccccc21 do in these assays?
Anthrax LF prot: -1; Bead autofluor: 4126; BoNT-F LC inh: 1; FBA Mtb inh: -1; GDH-TPI counter: 34*; BoNT A protease: 0

What do the screens show for `COc1ccc(/C(C)=C(\C#N)C(=O)OC(C)C)cc1OC`?
Anthrax LF prot: 3; Bead autofluor: 3698; BoNT-F LC inh: 2; FBA Mtb inh: 1; GDH-TPI counter: 0; BoNT A protease: 0

Results for CC(C)Oc1ccc(C(=O)NCc2cccnc2)cc1 ?
Anthrax LF prot: 5; Bead autofluor: 3130; BoNT-F LC inh: -28; FBA Mtb inh: 4; GDH-TPI counter: 2; BoNT A protease: 0

What do the screens show for `C[C@H]1CCC[C@H](O)CCCCCc2cc(O)cc(O)c2C(=O)O1`?
Anthrax LF prot: 0; Bead autofluor: 6177; BoNT-F LC inh: -9; FBA Mtb inh: 1; GDH-TPI counter: 5; BoNT A protease: -1

Results for CC(C)(C)NC(=O)CN(C(=O)CS(=O)CC(=O)Nc1ccc(F)cc1)c1ccc(Cl)cc1 (stereo unspecified) ?
Anthrax LF prot: 0; Bead autofluor: 20135*; BoNT-F LC inh: 2; FBA Mtb inh: 0; GDH-TPI counter: -6; BoNT A protease: inconclusive

What do the screens show for `COc1ccc(-c2nn3c(C4CCCCC4)nnc3s2)cc1OC`?
Anthrax LF prot: -3; Bead autofluor: 16665*; BoNT-F LC inh: 2; FBA Mtb inh: 6; GDH-TPI counter: 11; BoNT A protease: 0

Results for O=C(NC1CCCCCC1)C1c2ccccc2C(=O)N1CCCN1CCOCC1 (stereo unspecified) ?
Anthrax LF prot: 1; Bead autofluor: 20267*; BoNT-F LC inh: -2; FBA Mtb inh: -2; GDH-TPI counter: 10; BoNT A protease: inconclusive

Results for COc1ccc(-n2nc(C(=O)NCC(=O)NCc3ccco3)c3ccccc3c2=O)cc1Cl ?
Anthrax LF prot: -4; Bead autofluor: 21931*; BoNT-F LC inh: 2; FBA Mtb inh: 2; GDH-TPI counter: 12; BoNT A protease: 1

Results for CC(C)OCCCn1c(SCC(=O)Nc2ccccc2C(F)(F)F)nc2nccnc2c1=O ?
Anthrax LF prot: 2; Bead autofluor: 5418; BoNT-F LC inh: 0; FBA Mtb inh: 1; GDH-TPI counter: 13; BoNT A protease: 1

What do the screens show for `Cc1ccc(SCCC(=O)OCC(=O)Nc2ccc(C(N)=O)cc2)cc1`?
Anthrax LF prot: 3; Bead autofluor: 8163; BoNT-F LC inh: 3; FBA Mtb inh: -1; GDH-TPI counter: 0; BoNT A protease: 0

How did COc1ccc(C(=O)Nc2nnc(S(=O)(=O)N3CCCCCC3)s2)cc1OC do in these assays?
Anthrax LF prot: -2; Bead autofluor: 4929; BoNT-F LC inh: -14; FBA Mtb inh: 4; GDH-TPI counter: 47*; BoNT A protease: -1

What do the screens show for `CCc1nc2c(OCC(=O)c3ccc(F)cc3)cccn2c1N(C)C(=O)c1cccs1`?
Anthrax LF prot: 5; Bead autofluor: 3021; BoNT-F LC inh: -3; FBA Mtb inh: 2; GDH-TPI counter: 15; BoNT A protease: 0

What do the screens show for `CSc1ccc(-c2cc(=O)c3ccccc3o2)cc1`?
Anthrax LF prot: -4; Bead autofluor: 7132; BoNT-F LC inh: -12; FBA Mtb inh: active; GDH-TPI counter: 45*; BoNT A protease: 0

Results for COc1ccc(CCN2C(=O)C3C4C=CC(C3C2=O)C2C(=O)N(CCc3ccc(OC)c(OC)c3)C(=O)C42)cc1OC (stereo unspecified) ?
Anthrax LF prot: -5; Bead autofluor: 19991*; BoNT-F LC inh: 2; FBA Mtb inh: 1; GDH-TPI counter: 1; BoNT A protease: 2

What do the screens show for `S=c1[nH]nc(Cn2cnc3ccccc32)n1-c1ccccc1`?
Anthrax LF prot: -8; Bead autofluor: 4324; BoNT-F LC inh: -5; FBA Mtb inh: -5; GDH-TPI counter: -10; BoNT A protease: 0

How did Cc1ccc2nc3c(cc2c1)c(NC(=O)c1ccco1)nn3CC(C)C do in these assays?
Anthrax LF prot: 18; Bead autofluor: 3936; BoNT-F LC inh: inconclusive; FBA Mtb inh: 4; GDH-TPI counter: -13; BoNT A protease: inconclusive

Results for COc1ccc(C(CNC(=O)COc2ccc(Cl)c(C)c2)N2CCCCC2)cc1 (stereo unspecified) ?
Anthrax LF prot: -7; Bead autofluor: 5688; BoNT-F LC inh: 2; FBA Mtb inh: -3; GDH-TPI counter: 4; BoNT A protease: 0

Results for CCOc1ccc(NS(=O)(=O)c2ccc(C(=O)NCc3ccncc3)cc2)cc1 ?
Anthrax LF prot: -35; Bead autofluor: 42543*; BoNT-F LC inh: -232; FBA Mtb inh: 0; GDH-TPI counter: 3; BoNT A protease: -176

How did [O-]C1=N[N+](=C(c2ccccc2)c2ccccc2)C1 do in these assays?
Anthrax LF prot: -1; Bead autofluor: 3974; BoNT-F LC inh: -5; FBA Mtb inh: 0; GDH-TPI counter: 14; BoNT A protease: -1

What do the screens show for `Cc1ccc(S(=O)(=O)c2c(N)n(-c3ccccc3)c3nc4ccccc4nc23)cc1`?
Anthrax LF prot: 2; Bead autofluor: 2633; BoNT-F LC inh: -8; FBA Mtb inh: 129*; GDH-TPI counter: 14; BoNT A protease: 2
